Measurements taken from PubChem BioAssay AID1159580 (chemical genetic matrix, 2015).
Hit rate of the full screen: of about 5,500 compounds, about 2,000 (36%) were called active. Not shown: some 18% with an inconclusive outcome. Rule as the data show it: active = normalized growth mostly below about 0.91 (no sharp cut-off); inconclusive = no clear call, values can overlap the other calls; inactive = mostly above about 0.92. The list shows a part of the results.

Experiment: chemical genetic growth profiling, strain panel (AID 1159580);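 also: tested at 20 µM; growth read once vehicle control cultures reached saturation at 30 °C; 1 = growth at the plate median or of vehicle wells; lower values mean less growth of the strain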
Conditions: growth OD

Measured: normalized growth

Cc1cccc(CN2CCN(C(c3ccccc3)c3ccc(Cl)cc3)CC2)c1 (stereo not drawn)
inactive: S. cerevisiae deletion strains, locus YKL009W, strain mrt4, active compounds read low 0.971 | S. cerevisiae deletion strains, locus YKL068W, active compounds read low 0.992 | S. cerevisiae deletion strains, locus YKL085W, strain MDH1 (second series), active compounds read low 0.978 | S. cerevisiae deletion strains, locus YKL085W, strain MDH1, active compounds read low 0.978 | S. cerevisiae deletion strains, locus YKR026C, strain gcn3, active compounds read low 0.969 | S. cerevisiae deletion strains, locus YKR091W, strain srl3, active compounds read low 0.964 | S. cerevisiae deletion strains, locus YLR039C, strain RIC1, active compounds read low 1.31 | S. cerevisiae deletion strains, locus YLR102C, strain apc9, active compounds read low 0.99 | S. cerevisiae deletion strains, locus YLR113W, strain HOG1, active compounds read low 0.912 | S. cerevisiae deletion strains, locus YLR262C, strain YPT6 (second series), active compounds read low 0.905 | S. cerevisiae deletion strains, locus YLR262C, strain YPT6, active compounds read low 1.06 | S. cerevisiae deletion strains, locus YLR268W, strain sec22, active compounds read low 0.895 | S. cerevisiae deletion strains, locus YLR342W, strain FKS1 (second series), active compounds read low 0.791 | S. cerevisiae deletion strains, locus YLR342W, strain FKS1, active compounds read low 0.929 | S. cerevisiae deletion strains, locus YLR357W, strain rsc2, active compounds read low 0.908 | S. cerevisiae deletion strains, locus YLR371W, strain rom2, active compounds read low 0.964 | S. cerevisiae deletion strains, locus YLR384C, strain iki3, active compounds read low 0.992 | S. cerevisiae deletion strains, locus YML124C, strain tub3, active compounds read low 0.977 | S. cerevisiae deletion strains, locus YMR078C, strain ctf18, active compounds read low 0.986 | S. cerevisiae deletion strains, locus YMR307W, strain GAS1, active compounds read low 0.611 | S. cerevisiae deletion strains, locus YNL183C, strain NPR1, active compounds read low 0.947 | S. cerevisiae deletion strains, locus YNL250W, strain rad50, active compounds read low 0.983 | S. cerevisiae deletion strains, locus YNL271C, strain bni1, active compounds read low 0.988 | S. cerevisiae deletion strains, locus YNL298W, strain CLA4, active compounds read low 0.988 | S. cerevisiae deletion strains, locus YNL307C, strain MCK1, active compounds read low 0.96 | S. cerevisiae deletion strains, locus YNL322C, strain KRE1, active compounds read low 0.972 | S. cerevisiae deletion strains, locus YNR049C, strain mso1, active compounds read low 0.983 | S. cerevisiae deletion strains, locus YOL012C, strain htz1 0.942 | S. cerevisiae deletion strains, locus YOR061W, strain CKA2, active compounds read low 0.916 | S. cerevisiae deletion strains, locus YOR069W, strain VPS5, active compounds read low 0.955 | S. cerevisiae deletion strains, locus YOR080W, strain dia2, active compounds read low 0.937 | S. cerevisiae deletion strains, locus YOR136W, strain idh2, active compounds read low 0.937 | S. cerevisiae deletion strains, locus YOR144C, strain elg1, active compounds read low 0.973 | S. cerevisiae deletion strains, locus YOR231W, strain MKK1, active compounds read low 0.887 | S. cerevisiae deletion strains, locus YOR316C, strain cot1, active compounds read low 0.98 | S. cerevisiae deletion strains, locus YPL241C, strain CIN2, active compounds read low 0.956 | S. cerevisiae deletion strains, locus YPL256C, strain CLN2, active compounds read low 0.94 | S. cerevisiae deletion strains, locus YPR119W, strain clb2, active compounds read low 0.996 | S. cerevisiae deletion strains, locus YPR141C, strain kar3, active compounds read low 0.989
active: S. cerevisiae deletion strains, locus YJR075W, strain HOC1, active compounds read low 0.794 | S. cerevisiae deletion strains, locus YKL160W, strain elf1, active compounds read low 0.75 | S. cerevisiae deletion strains, locus YKR001C, strain vps1, active compounds read low 0.47 | S. cerevisiae deletion strains, locus YLL001W, strain dnm1, active compounds read low 0.81 | S. cerevisiae deletion strains, locus YLL026W, active compounds read low 0.8 | S. cerevisiae deletion strains, locus YLL041C, strain sdh2, active compounds read low 0.926 | S. cerevisiae deletion strains, locus YLR027C, strain aat2, active compounds read low 0.744 | S. cerevisiae deletion strains, locus YLR058C, strain SHM2, active compounds read low 0.766 | S. cerevisiae deletion strains, locus YLR221C, strain rsa3, active compounds read low 0.601 | S. cerevisiae deletion strains, locus YLR258W, strain gsy2, active compounds read low 0.721 | S. cerevisiae deletion strains, locus YLR320W, strain mms22, active compounds read low 0.713 | S. cerevisiae deletion strains, locus YLR330W, strain CHS5, active compounds read low 0.743 | S. cerevisiae deletion strains, locus YLR370C, strain arc18, active compounds read low 0.853 | S. cerevisiae deletion strains, locus YLR418C, strain cdc73, active compounds read low 0.365 | S. cerevisiae deletion strains, locus YML016C, strain PPZ1, active compounds read low 0.887 | S. cerevisiae deletion strains, locus YML032C, strain rad52, active compounds read low 0.831 | S. cerevisiae deletion strains, locus YML120C, strain ndi1, active compounds read low 0.616 | S. cerevisiae deletion strains, locus YMR058W, strain fet3, active compounds read low 0.873 | S. cerevisiae deletion strains, locus YMR125W, strain sto1, active compounds read low 0.854 | S. cerevisiae deletion strains, locus YMR129W, active compounds read low 0.876 | S. cerevisiae deletion strains, locus YMR205C, strain PFK2, active compounds read low 0.802 | S. cerevisiae deletion strains, locus YMR223W, strain ubp8, active compounds read low 0.809 | S. cerevisiae deletion strains, locus YMR231W, strain pep5, active compounds read low 0.526 | S. cerevisiae deletion strains, locus YMR263W, strain SAP30, active compounds read low 0.754 | S. cerevisiae deletion strains, locus YNL067W, strain RPL9B, active compounds read low 0.789 | S. cerevisiae deletion strains, locus YNL071W, strain lat1, active compounds read low 0.801 | S. cerevisiae deletion strains, locus YNL209W, strain ssb2, active compounds read low 0.54 | S. cerevisiae deletion strains, locus YNL233W, strain BNI4, active compounds read low 0.692 | S. cerevisiae deletion strains, locus YNL248C, strain rpa49, active compounds read low 0.806 | S. cerevisiae deletion strains, locus YNL322C, strain KRE1 (second series), active compounds read low 0.685 | S. cerevisiae deletion strains, locus YNR052C, strain pop2, active compounds read low 0.724 | S. cerevisiae deletion strains, locus YOL147C, strain pex11, active compounds read low 0.913 | S. cerevisiae deletion strains, locus YOR001W, strain rrp6, active compounds read low 0.802 | S. cerevisiae deletion strains, locus YOR070C, strain gyp1, active compounds read low 0.735 | S. cerevisiae deletion strains, locus YOR083W, strain WHI5, active compounds read low 0.689 | S. cerevisiae deletion strains, locus YOR106W, strain vam3, active compounds read low 0.549 | S. cerevisiae deletion strains, locus YOR184W, strain ser1, active compounds read low 0.833 | S. cerevisiae deletion strains, locus YOR265W, strain rbl2, active compounds read low 0.774 | S. cerevisiae deletion strains, locus YOR270C, strain vph1, active compounds read low 0.524 | S. cerevisiae deletion strains, locus YOR290C, strain snf2, active compounds read low 0.764 | S. cerevisiae deletion strains, locus YPL051W, strain arl3, active compounds read low 0.496 | S. cerevisiae deletion strains, locus YPL055C, strain LGE1, active compounds read low 0.439 | S. cerevisiae deletion strains, locus YPL078C, strain atp4, active compounds read low 0.887 | S. cerevisiae deletion strains, locus YPL106C, strain sse1, active compounds read low 0.828 | S. cerevisiae deletion strains, locus YPL240C, strain hsp82, active compounds read low 0.808 | S. cerevisiae deletion strains, locus YPR163C, strain tif3, active compounds read low 0.721 | S. cerevisiae deletion strains, locus YPR167C, strain met16, active compounds read low 0.884 | S. cerevisiae deletion strains, strain wtn01, active compounds read low 0.761 | S. cerevisiae strains, strain wild type, active compounds read low 0.812
